Source: PubChem BioAssay (several laboratories)
Rows were chosen to be rich in hits. Some 3.9% of all compounds tested hit in one or more screens of this group.
PLC-gamma1 inh: PLC-gamma1 enzyme inhibitors, primary screen, biochemical, fluorescence, purified enzyme; hit rate 0.84% among 370,000; fluorogenic substrate; 1-phosphatidylinositol 4,5-bisphosphate phosphodiesterase gamma-1 (Homo sapiens), P19174; inhibition, % at 12.2 µM; in the data active means inhibition above about 9.5%
PLC-beta3 inh: human PLC-beta3 inhibitors, primary screen, biochemical, fluorescence; 1-phosphatidylinositol 4,5-bisphosphate phosphodiesterase beta-3 (Homo sapiens), Q01970; Purified PLC-beta3, fluorogenic substrate; inhibition, % at 12.2 µM; hit rate 0.18% among 370,000; AID 720704, 2013; in the data active means inhibition above about 11%;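 further: 0% = median of compound wells on plate and 100% = full blocker control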
AHR activator: AHR activators, primary screen, cell-based, luminescence, luciferase reporter, human; AHR-responsive luciferase reporter cells; hit rate 2.5% among 320,000; activation, % at 5 µM; Aryl hydrocarbon receptor (Homo sapiens), P35869; in the data active means activation above about 47%;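 further: 0% = vehicle wells and 100% = reference agonist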
Target sequence (P35869 whole entry, looked up): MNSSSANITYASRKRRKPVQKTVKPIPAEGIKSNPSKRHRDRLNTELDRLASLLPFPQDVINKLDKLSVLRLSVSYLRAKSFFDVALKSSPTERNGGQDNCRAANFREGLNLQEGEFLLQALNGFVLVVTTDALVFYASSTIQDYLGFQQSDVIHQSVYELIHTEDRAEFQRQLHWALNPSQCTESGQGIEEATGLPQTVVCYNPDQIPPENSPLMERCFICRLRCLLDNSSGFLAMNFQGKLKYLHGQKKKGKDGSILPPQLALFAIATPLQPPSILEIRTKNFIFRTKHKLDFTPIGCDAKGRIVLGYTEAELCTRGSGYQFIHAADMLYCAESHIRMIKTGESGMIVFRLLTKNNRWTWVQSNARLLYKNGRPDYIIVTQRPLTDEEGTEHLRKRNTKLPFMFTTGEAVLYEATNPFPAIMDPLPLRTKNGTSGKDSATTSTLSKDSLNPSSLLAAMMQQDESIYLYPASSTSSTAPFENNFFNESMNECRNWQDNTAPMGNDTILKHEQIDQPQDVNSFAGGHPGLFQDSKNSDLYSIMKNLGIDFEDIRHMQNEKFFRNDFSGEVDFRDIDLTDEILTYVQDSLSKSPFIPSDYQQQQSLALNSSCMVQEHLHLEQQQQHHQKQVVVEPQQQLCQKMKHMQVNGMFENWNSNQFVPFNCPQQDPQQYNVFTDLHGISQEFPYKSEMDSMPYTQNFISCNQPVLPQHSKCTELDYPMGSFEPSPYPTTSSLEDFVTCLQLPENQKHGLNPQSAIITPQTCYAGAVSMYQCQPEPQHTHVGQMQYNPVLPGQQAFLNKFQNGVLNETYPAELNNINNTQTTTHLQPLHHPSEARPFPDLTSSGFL
HIF act: HIF pathway transcriptional activators, primary screen, cell-based, U2OS HRE-luciferase, luminescence. U2OS HRE-luciferase reporter; normalized: DMSO 0%, desferrioxamine 100%. activation, % at 7.5 µM (by protocol). hit rate 0.32% among 300,000. AID 1910, 2009;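 active means mean activation of at least 10% of the iron chelator positive control signal, with at least half of replicates also reaching 10%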
HGIII-sPLA2 inh: human group III sPLA2 inhibitors, primary screen, biochemical, QFRET, BODIPY PC-A2 liposome substrate; QFRET BODIPY PC-A2 liposome hydrolysis, fluorescence; inhibition, % at 12.2 µM; hit rate 0.56% among 370,000;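 active means inhibition above mean plus 3 SD of compounds lying within the high and low control bounds, cut at about 19% in these data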;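 further: 0% = median of test compound wells and 100% = no enzyme DMSO wells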
Yeast superoxide: reduction of superoxide in aged yeast, primary screen, HTS; hit rate 0.18% among 330,000; AID 2690, 2010; S. cerevisiae aged cells, superoxide DHE fluorescence; hits give low values; superoxide response (% of plate mean), % at 10 µM;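 active means superoxide response under a set limit, about three screen SD below normal, cut at about 65% in these data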;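 further: yeast aged for seven days with compound at 30 °C before DHE staining; 100% = average MFI of all compound-treated wells on the plate with controls excluded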
* marks the source's active call; other numbers are inactive results; i = inactive; . = no result given.

SMILES	PLC-gamma1 inh	PLC-beta3 inh	AHR activator	HIF act	HGIII-sPLA2 inh	Yeast superoxide
COc1ccc(OC)c(CNC(=O)CCCc2cn(C)c3ccccc23)c1	3	-2	71*	0	5	94
COc1cccc2c1C(=O)c1ccc3ccccc3c1C2=O	.	.	62*	2	.	102
C=CCOc1ccc(/C=C2\SC(N)=NC2=O)cc1OC	-31	-52	13	12*	4	98
Cc1ccc(S(=O)(=O)/N=c2\ccc(Cl)cn2C(F)F)cc1	-8	-8	2	0	-2	108
O=C1CS/C(=N/N=C/c2c[nH]c3ccccc23)N1	2	-4	78*	1	-4	117
N/C(=N\OC(=O)c1ccccc1Cl)c1ccc(Cl)cc1	3	2	57*	1	8	113
COc1cccc(-c2nn(C)c3sc(C(=O)NCc4ccc5c(c4)OCO5)cc23)c1	-33	-44	50*	0	-6	107
CC(C)CC(C(=O)O)N1C(=O)C2C3C=CC(C2C1=O)C1C(=O)N(C(CC(C)C)C(=O)O)C(=O)C31 (stereo not given)	-1	-7	-1	0	4	106
CCS(=O)(=O)Nc1c(C(=O)OC)[nH]c2ccccc12	-8	-4	21	0	2	95
COc1cc(C(=O)NCCc2nc3ccccc3n2C)cc(OC)c1OC	1	-1	0	95*	0	82
c1ccc(C[C@H]2CN=C(Nc3ccccc3)N2CCC2CCCC2)cc1	10*	8	2	.	10	89
COc1ccc(NC(=O)Nc2nnc(-c3ccccc3SCc3ccccc3)s2)cc1	2	3	51*	0	1	107
COc1cccc(/C=N/Nc2cc(-n3nc(C)cc3-c3ccccc3)ncn2)c1O	-8	-6	12	52*	-2	101
c1ccc2nc(N3CCCC3)c(N3CCCCC3)nc2c1	-21	-28	.	.	1	.
COc1ccc(CCNC(=O)CCN2C(=O)COc3ccccc32)cc1OC	1	1	85*	0	6	87
CC1CCN(S(=O)(=O)c2ccc3c4c2CC(=O)N4CC(C)S3)CC1 (stereo not given)	-5	-13	10	187*	-5	92
O=C(N=Nc1c(O)[nH]c2ccccc12)c1cc(-c2cccs2)[nH]n1	1	-10	84*	0	16	108
O=C(Nc1ccc2ccccc2c1)C1CC2CCC1C2 (stereo not given)	0	1	.	.	2	.
O=c1[nH]c(CSc2ncccn2)nc2c1cnn2-c1ccccc1	-12	-14	119*	0	-10	106
COC(=O)c1cccc(N2CCCC2=O)c1	4	0	1	0	4	107
O=C(NCC1COCCO1)C1CCN(S(=O)(=O)c2cccc3ccccc23)CC1 (stereo not given)	0	1	.	.	-1	.
CCc1noc(C)c1C(=O)N1CCN(CC(=O)OC)CC1	0	5	.	.	6	.
O=C(Nc1ccc(Br)cc1)c1ccc(N2C(=O)C3CCCCC3C2=O)cc1 (stereo not given)	0	-4	-1	-4	-2	85
Cc1nnc(NC(=O)Nc2cccc(Cl)c2)s1	-1	2	71*	3	-11	129
COc1ccc2oc(C(=O)Nc3ccc(C)cn3)c(C)c2c1	3	-19	75*	4	-2	99
SMILES	PLC-gamma1 inh	PLC-beta3 inh	AHR activator	HIF act	HGIII-sPLA2 inh	Yeast superoxide
O=C(COC(=O)Cc1c(Cl)cccc1Cl)Nc1ccc(OC(F)(F)F)cc1	3	1	67*	0	1	120
CS(=O)(=O)c1ccc2nc(NC(=O)C3CC3)sc2c1	6	5	1	15*	0	95
CCN1C(=O)[C@@H]2[C@@H]3CN(S(=O)(=O)c4ccc(C)cc4)[C@@H](c4ccccc4)[C@@H]3C(=O)C[C@@H]2C1=O	-3	-1	.	.	-37	.
CC(C)CC(=O)Nc1cccc(-c2csc(-c3ccccc3)n2)c1	-1	3	17	0	-34	80
Cc1cc(C(=O)NN=Cc2c(C)[nH]c3ccccc23)c(C)o1	-25	-34	57*	.	5	92
CNC(=S)N/N=C/c1cn(CCOc2cccc(OC)c2)c2ccccc12	4	5	56*	-1	-11	79
COc1ccccc1NC(=O)NC(=O)c1ccccc1	2	-2	49*	3	-1	100
O=C(N[C@@H]1CC[C@H]2SC[C@H](C(=O)O)N2C1=O)OCC1c2ccccc2-c2ccccc21	1	-6	.	.	-3	.
CCOc1ccc(/C=N/NC(=O)c2cc3c(OC)cccc3[nH]2)cc1	-67	-105	33	0	-13	99
COc1cccc(/C=N\NC(=O)Cn2nnc3ccccc32)c1O	-29	-34	2	16*	-6	95
Cc1ccc(NC(=O)c2ccc(S(=O)(=O)N(C)c3ccccc3)cc2)cc1S(=O)(=O)N1CCOCC1	1	-11	.	.	12	.
S=C1NCCOc2ccccc21	0	1	.	.	2	.
Cc1ccc(N2CC(=O)Nc3c(sc4nc(C)cc(C)c34)C2=O)cc1	3	-4	4	26*	0	112
Cc1sc2nc(COC(=O)CNC(=O)c3cc(F)ccc3F)[nH]c(=O)c2c1C	0	3	.	.	1	.
COc1ccccc1NS(=O)(=O)c1cccc(C(=O)N/N=C(/C)c2ccc(-n3ccnc3)cc2)c1	-6	-8	.	.	-11	.
O=C(Nc1ncc2c(n1)-c1ccccc1CC2)c1cccs1	-2	-4	63*	1	8	109
COCCNC(=O)c1c(N)n(CCCn2ccnc2)c2nc3ccccc3nc12	i	i	53*	0	5	109
COc1ccc(C2Nc3ccccc3NC3=C2C(=O)CC(C)(C)C3)cc1OC (stereo not given)	-85	-117	1	1	-21	99
Cc1oc(-c2cc(F)ccc2F)nc1CN1CCN(c2cnccn2)CC1	-4	-8	54*	-1	-3	110
O=C(/C=C/c1ccccc1Cl)Nc1cccnc1	-2	-3	52*	1	-2	102
Cc1cc(C)c2c(-n3cccc3)c(NC(=O)OC(C)C)sc2n1	6	-3	66*	.	5	125
C[C@@H]1COC(=O)[C@@H](CC(=O)OC(C)(C)C)C/C=C\C[C@@H](CC(=O)N[C@@H](CO)Cc2ccccc2)C(=O)N1	2	0	0	.	0	101
O=C(NNC(=O)c1sccc1-n1cccc1)Nc1ccc(F)cc1	2	3	62*	-1	-5	107
Oc1cccc(Nc2c3ccccc3nc3ccccc23)c1	-208	-262	5	4	2	68
